The whole screen tested about 5,500 compounds, of which about 2,000 (36%) were called active. About 18% were inconclusive and are not listed. No stated cut-off is given here; in the data, active means normalized growth mostly below about 0.91 (no sharp cut-off); inconclusive means no clear call, values can overlap the other calls; inactive means mostly above about 0.92. Some of the results follow.
Experiment: chemical genetic growth profiling, strain panel (AID 1159580);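 further: tested at 20 µM; growth read once vehicle control cultures reached saturation at 30 °C; 1 = growth at the plate median or of vehicle wells; lower values mean less growth of the strain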
Settings: growth OD

Measured: normalized growth

COS(C)(=O)=O
inactive: S. cerevisiae deletion strains, locus YJR075W, strain HOC1, active compounds read low 1.01 | S. cerevisiae deletion strains, locus YKL009W, strain mrt4, active compounds read low 1.03 | S. cerevisiae deletion strains, locus YKL068W, active compounds read low 1.01 | S. cerevisiae deletion strains, locus YKL085W, strain MDH1 (second series), active compounds read low 1.02 | S. cerevisiae deletion strains, locus YKL085W, strain MDH1, active compounds read low 1.02 | S. cerevisiae deletion strains, locus YKL160W, strain elf1, active compounds read low 1 | S. cerevisiae deletion strains, locus YKL190W, strain CNB1, active compounds read low 1 | S. cerevisiae deletion strains, locus YKR001C, strain vps1, active compounds read low 1.01 | S. cerevisiae deletion strains, locus YKR026C, strain gcn3, active compounds read low 0.996 | S. cerevisiae deletion strains, locus YKR091W, strain srl3, active compounds read low 0.993 | S. cerevisiae deletion strains, locus YLL001W, strain dnm1, active compounds read low 0.996 | S. cerevisiae deletion strains, locus YLL026W, active compounds read low 0.996 | S. cerevisiae deletion strains, locus YLL041C, strain sdh2, active compounds read low 1 | S. cerevisiae deletion strains, locus YLR027C, strain aat2, active compounds read low 0.97 | S. cerevisiae deletion strains, locus YLR039C, strain RIC1, active compounds read low 1.07 | S. cerevisiae deletion strains, locus YLR058C, strain SHM2, active compounds read low 1.01 | S. cerevisiae deletion strains, locus YLR102C, strain apc9, active compounds read low 1.01 | S. cerevisiae deletion strains, locus YLR113W, strain HOG1, active compounds read low 0.983 | S. cerevisiae deletion strains, locus YLR221C, strain rsa3, active compounds read low 0.961 | S. cerevisiae deletion strains, locus YLR258W, strain gsy2, active compounds read low 1.03 | S. cerevisiae deletion strains, locus YLR262C, strain YPT6 (second series), active compounds read low 0.997 | S. cerevisiae deletion strains, locus YLR262C, strain YPT6, active compounds read low 1.06 | S. cerevisiae deletion strains, locus YLR268W, strain sec22, active compounds read low 0.973 | S. cerevisiae deletion strains, locus YLR320W, strain mms22, active compounds read low 0.954 | S. cerevisiae deletion strains, locus YLR330W, strain CHS5, active compounds read low 1.01 | S. cerevisiae deletion strains, locus YLR342W, strain FKS1 (second series), active compounds read low 1.08 | S. cerevisiae deletion strains, locus YLR342W, strain FKS1, active compounds read low 0.992 | S. cerevisiae deletion strains, locus YLR357W, strain rsc2, active compounds read low 0.935 | S. cerevisiae deletion strains, locus YLR370C, strain arc18, active compounds read low 1 | S. cerevisiae deletion strains, locus YLR371W, strain rom2, active compounds read low 1.02 | S. cerevisiae deletion strains, locus YLR384C, strain iki3, active compounds read low 0.982 | S. cerevisiae deletion strains, locus YLR418C, strain cdc73, active compounds read low 0.95 | S. cerevisiae deletion strains, locus YML016C, strain PPZ1, active compounds read low 1 | S. cerevisiae deletion strains, locus YML032C, strain rad52, active compounds read low 1.03 | S. cerevisiae deletion strains, locus YML120C, strain ndi1, active compounds read low 1 | S. cerevisiae deletion strains, locus YML124C, strain tub3, active compounds read low 1.01 | S. cerevisiae deletion strains, locus YMR058W, strain fet3, active compounds read low 1.02 | S. cerevisiae deletion strains, locus YMR078C, strain ctf18, active compounds read low 1.02 | S. cerevisiae deletion strains, locus YMR125W, strain sto1, active compounds read low 0.992 | S. cerevisiae deletion strains, locus YMR129W, active compounds read low 0.997 | S. cerevisiae deletion strains, locus YMR205C, strain PFK2, active compounds read low 1 | S. cerevisiae deletion strains, locus YMR223W, strain ubp8, active compounds read low 1.05 | S. cerevisiae deletion strains, locus YMR231W, strain pep5, active compounds read low 0.985 | S. cerevisiae deletion strains, locus YMR263W, strain SAP30, active compounds read low 0.995 | S. cerevisiae deletion strains, locus YMR307W, strain GAS1, active compounds read low 1.05 | S. cerevisiae deletion strains, locus YNL067W, strain RPL9B, active compounds read low 1 | S. cerevisiae deletion strains, locus YNL071W, strain lat1, active compounds read low 1 | S. cerevisiae deletion strains, locus YNL128W, strain TEP1, active compounds read low 0.987 | S. cerevisiae deletion strains, locus YNL153C, strain GIM3, active compounds read low 0.976 | S. cerevisiae deletion strains, locus YNL183C, strain NPR1, active compounds read low 1 | S. cerevisiae deletion strains, locus YNL209W, strain ssb2, active compounds read low 1.01 | S. cerevisiae deletion strains, locus YNL233W, strain BNI4, active compounds read low 0.99 | S. cerevisiae deletion strains, locus YNL248C, strain rpa49, active compounds read low 0.998 | S. cerevisiae deletion strains, locus YNL250W, strain rad50, active compounds read low 1.02 | S. cerevisiae deletion strains, locus YNL271C, strain bni1, active compounds read low 1.02 | S. cerevisiae deletion strains, locus YNL298W, strain CLA4, active compounds read low 1.02 | S. cerevisiae deletion strains, locus YNL307C, strain MCK1, active compounds read low 1.03 | S. cerevisiae deletion strains, locus YNL322C, strain KRE1 (second series), active compounds read low 0.976 | S. cerevisiae deletion strains, locus YNL322C, strain KRE1, active compounds read low 1.01 | S. cerevisiae deletion strains, locus YNR049C, strain mso1, active compounds read low 0.995 | S. cerevisiae deletion strains, locus YNR052C, strain pop2, active compounds read low 1.03 | S. cerevisiae deletion strains, locus YOL006C, strain TOP1, active compounds read low 1.03 | S. cerevisiae deletion strains, locus YOL012C, strain htz1 0.976 | S. cerevisiae deletion strains, locus YOL147C, strain pex11, active compounds read low 1.01 | S. cerevisiae deletion strains, locus YOR001W, strain rrp6, active compounds read low 0.942 | S. cerevisiae deletion strains, locus YOR061W, strain CKA2, active compounds read low 1 | S. cerevisiae deletion strains, locus YOR069W, strain VPS5, active compounds read low 1.01 | S. cerevisiae deletion strains, locus YOR070C, strain gyp1, active compounds read low 0.989 | S. cerevisiae deletion strains, locus YOR080W, strain dia2, active compounds read low 0.986 | S. cerevisiae deletion strains, locus YOR083W, strain WHI5, active compounds read low 1.01 | S. cerevisiae deletion strains, locus YOR106W, strain vam3, active compounds read low 1.03 | S. cerevisiae deletion strains, locus YOR136W, strain idh2, active compounds read low 1.01 | S. cerevisiae deletion strains, locus YOR144C, strain elg1, active compounds read low 1 | S. cerevisiae deletion strains, locus YOR184W, strain ser1, active compounds read low 1.05 | S. cerevisiae deletion strains, locus YOR231W, strain MKK1, active compounds read low 0.987 | S. cerevisiae deletion strains, locus YOR265W, strain rbl2, active compounds read low 0.999 | S. cerevisiae deletion strains, locus YOR270C, strain vph1, active compounds read low 0.981 | S. cerevisiae deletion strains, locus YOR290C, strain snf2, active compounds read low 0.995 | S. cerevisiae deletion strains, locus YOR316C, strain cot1, active compounds read low 1.02 | S. cerevisiae deletion strains, locus YPL051W, strain arl3, active compounds read low 1.02 | S. cerevisiae deletion strains, locus YPL055C, strain LGE1, active compounds read low 0.968 | S. cerevisiae deletion strains, locus YPL078C, strain atp4, active compounds read low 1.01 | S. cerevisiae deletion strains, locus YPL106C, strain sse1, active compounds read low 0.99 | S. cerevisiae deletion strains, locus YPL240C, strain hsp82, active compounds read low 0.995 | S. cerevisiae deletion strains, locus YPL241C, strain CIN2, active compounds read low 1 | S. cerevisiae deletion strains, locus YPL256C, strain CLN2, active compounds read low 0.99 | S. cerevisiae deletion strains, locus YPR119W, strain clb2, active compounds read low 1 | S. cerevisiae deletion strains, locus YPR141C, strain kar3, active compounds read low 1.02 | S. cerevisiae deletion strains, locus YPR163C, strain tif3, active compounds read low 1 | S. cerevisiae deletion strains, locus YPR167C, strain met16, active compounds read low 1.01 | S. cerevisiae deletion strains, strain wtn01, active compounds read low 0.981 | S. cerevisiae strains, strain wild type, active compounds read low 1.01

— PubChem BioAssay AID1159580 (chemical genetic matrix, 2015)
